The record followed here is PubChem BioAssay (NCATS).

The target in experiment [1] is Aldehyde dehydrogenase, mitochondrial (Homo sapiens) (UniProt P05091). As to the kind of experiment: qHTS for Inhibitors of the Aldehyde Dehydrogenase Family (ALDH2) Primary screen (AID 2061308). Also: nearly all actives have a fitted effect of over 55% in size. The settings on record: ALDH2 enzyme inhibition qHTS, 1536-well; series mostly up to 56 µM. On the technique in general: qHTS replaces the single test concentration by a dilution series.

Experiment [2] deals with Retinaldehyde dehydrogenase 3 (Homo sapiens) (UniProt P47895). As to the kind of experiment: qHTS for Inhibitors of the Aldehyde Dehydrogenase Family (ALDH1A3) Primary screen (AID 2061315). The settings on record: ALDH inhibition qHTS; series mostly up to 56 µM.

The structures appear in SMILES notation. Inconclusive results are not listed. Where a call stands in place of a potency, no number is given. Activity calls are given as the source filed them. Calls follow the shape of the dose curve; as a rule, active = well fitted curve in the direction sought with a large enough effect; inconclusive = small, poorly fitted or top-dose-only effect, or another doubt; inactive = no such curve, though single readings can be large; an effect the other way counts as inactive or inconclusive.

As for `COc1ccc2nc(-c3cccc(F)c3)sc2c1`, the Potency entry in experiment [1] and in experiment [2] was “inactive” each time.

For `O=S(=O)(c1ccc2c(c1)OCCO2)N1CCN(S(=O)(=O)c2ccccc2F)CC1`, the Potency entry in experiment [1] and in experiment [2] was “inactive” each time.

Consider `N[C@@H](Cc1ccc(O[S+](=O)([O-])c2cccc3cnccc23)cc1)C(=O)N1CCN(c2ccccc2)CC1`, for which the Potency entry in experiment [1] and in experiment [2] was “inactive” throughout.

With `O=C(Nc1ccc(N2CCOCC2)c(C(F)(F)F)c1)Nc1nnc(-c2ccncc2)s1`, the Potency entry in experiment [1] and in experiment [2] was “inactive” in each case.

With `O=c1c2[nH]c3ccsc3c2cnn1Cc1ccccc1F`, the Potency entry in experiment [1] and in experiment [2] was “inactive” in each case.

Consider `CC(C)CC(=O)O[C@@H]1OC=C(CO[C@@H]2O[C@H](CO[C@@H]3O[C@H](CO)[C@@H](O)[C@H](O)[C@H]3O)[C@@H](O)[C@H](O)[C@H]2O)[C@H]2C[C@H](O)[C@@H](CO)[C@@H]12`, for which the Potency result in experiment [1] and in experiment [2] was “inactive” throughout.

For `Cc1ccc(NS(=O)(=O)c2cc3c(cc2Cl)CCC(=O)N3)cc1Cl`, the Potency result in experiment [1] and in experiment [2] was “inactive” throughout.

As to `Cc1nc(NCc2ccccc2)c2nc(-c3ccccc3)n(CCCN(C)C)c2n1`, the Potency entry in experiment [1] and in experiment [2] was “inactive” throughout.

As to `Cc1noc(C)c1-c1ccc2ncnc(NCc3ccc(C(F)(F)F)cc3)c2c1`, the Potency result in experiment [1] and in experiment [2] was “inactive” in each case.

As for `Cc1csc(CNc2ncnc3ccc(-c4cccc(Cl)c4)cc23)c1`, the Potency result in experiment [1] and in experiment [2] was “inactive” each time.

Consider `O=S(=O)(NC1CCN(S(=O)(=O)c2ccc3c(c2)OCCO3)C1)c1c(F)cccc1F` (stereo unspecified), for which the Potency result in experiment [1] and in experiment [2] was “inactive” in each case.

For the compound `Cc1ccc(S(=O)(=O)Nc2ccccc2C(=O)Nc2ccc(-c3ccccc3)cn2)cc1`, the Potency entry in experiment [1] and in experiment [2] was “inactive” each time.

In the case of `O=C(Nc1ccc(Cl)c(Cl)c1)Nc1ccnc(-c2ccncc2)n1`, the Potency entry in experiment [1] and in experiment [2] was “inactive” throughout.
